# From ChEMBL document CHEMBL5606458, “ASAP - ZIKV NS2B-NS3 protease fluorescence single point” (2024)
# Among all 2,700 compounds or so, about 160 (5.9%) showed an effect of 50% or more. For the sample, strong results were picked, then their nearest neighbours and some compounds at random.
# Molecular target: Nonstructural protein 3 (Zika virus) (UniProt A0A024AXB9)
# [1] = PRVABC59, Concentration 50.0 uM, Number of replicates 1.0
# Sequence of Nonstructural protein 3 (Zika virus) (A0A024AXB9 as listed by the source): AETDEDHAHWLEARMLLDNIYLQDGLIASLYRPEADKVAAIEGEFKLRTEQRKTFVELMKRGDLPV
smiles,measurement,setting,value
N=C(N)NCCC[C@H](NC(=O)[C@H](Cc1ccc(CN)cc1)NC(=O)c1ccccc1)B(O)O,inhibition,"PRVABC59, Concentration 10.0 uM, Number of replicates 3.0, Standard deviation 0.04927937550217375 %",100%
same,inhibition,"PRVABC59, Concentration 49.5 uM, Number of replicates 2.0, Standard deviation 0.010099059252786384 %",99.8%
same,inhibition,"PRVABC59, Concentration 49.5 uM, Number of replicates 2.0, Standard deviation 0.01807256864147136 %",99.7%
same,inhibition,"PRVABC59, Concentration 49.5 uM, Number of replicates 2.0, Standard deviation 0.060713041042124986 %",99.8%
same,inhibition,"PRVABC59, Concentration 49.5 uM, Number of replicates 2.0, Standard deviation 0.06905879139685818 %",99.8%
same,inhibition,"PRVABC59, Concentration 49.5 uM, Number of replicates 2.0, Standard deviation 0.08298276144570521 %",99.9%
same,inhibition,"PRVABC59, Concentration 49.5 uM, Number of replicates 2.0, Standard deviation 0.10271153264626066 %",99.3%
same,inhibition,"PRVABC59, Concentration 49.5 uM, Number of replicates 2.0, Standard deviation 0.1066443393745092 %",99.6%
same,inhibition,"PRVABC59, Concentration 49.95 uM, Number of replicates 2.0, Standard deviation 0.961660259200824 %",101%
same,inhibition,"PRVABC59, Concentration 99.01 uM, Number of replicates 2.0, Standard deviation 0.020192723708963373 %",99.9%
same,inhibition,"PRVABC59, Concentration 99.01 uM, Number of replicates 2.0, Standard deviation 0.05005292294196158 %",99.7%
same,inhibition,"PRVABC59, Concentration 99.01 uM, Number of replicates 2.0, Standard deviation 0.0511966198231532 %",99.7%
same,inhibition,"PRVABC59, Concentration 99.01 uM, Number of replicates 2.0, Standard deviation 0.06657179015992734 %",99.4%
same,inhibition,"PRVABC59, Concentration 99.01 uM, Number of replicates 2.0, Standard deviation 0.07055854485426984 %",99.9%
same,inhibition,"PRVABC59, Concentration 99.01 uM, Number of replicates 2.0, Standard deviation 0.0908591644954211 %",99.8%
same,inhibition,"PRVABC59, Concentration 99.01 uM, Number of replicates 2.0, Standard deviation 0.09853596007058937 %",100%
same,inhibition,"PRVABC59, Concentration 99.9 uM, Number of replicates 2.0, Standard deviation 0.9426813647289743 %",101%
same,inhibition,"PRVABC59, Concentration 198.0 uM, Number of replicates 2.0, Standard deviation 0.016157415845136337 %",99.7%
same,inhibition,"PRVABC59, Concentration 198.0 uM, Number of replicates 2.0, Standard deviation 0.0195885064887112 %",99.5%
same,inhibition,"PRVABC59, Concentration 198.0 uM, Number of replicates 2.0, Standard deviation 0.04517602680706901 %",99.6%
same,inhibition,"PRVABC59, Concentration 198.0 uM, Number of replicates 2.0, Standard deviation 0.06178660556739447 %",99.7%
same,inhibition,"PRVABC59, Concentration 198.0 uM, Number of replicates 2.0, Standard deviation 0.09594645769808005 %",99.7%
same,inhibition,"PRVABC59, Concentration 198.0 uM, Number of replicates 2.0, Standard deviation 0.10841922745899998 %",99.2%
same,inhibition,"PRVABC59, Concentration 198.0 uM, Number of replicates 2.0, Standard deviation 0.1903446087692639 %",99.7%
O=Cc1ccc(N2CCC(C(=O)N3CCN(CCc4ccccc4)CC3)CC2)cc1,inhibition,[1],37.9%
Nc1ccc(/C=C/C(=O)C(=O)N2CCN(CCc3ccccc3)CC2)cc1,inhibition,"PRVABC59, Concentration 49.5 uM, Number of replicates 2.0, Standard deviation 1.009989544626084 %",23.1%
same,inhibition,"PRVABC59, Concentration 99.01 uM, Number of replicates 2.0, Standard deviation 0.19781370467497048 %",38.5%
same,inhibition,"PRVABC59, Concentration 198.0 uM, Number of replicates 2.0, Standard deviation 0.599146111439346 %",56%
O=C(/C=C/c1ccccc1)C(=O)N1CCN(CCc2ccccc2)CC1,inhibition,"PRVABC59, Concentration 49.5 uM, Number of replicates 2.0, Standard deviation 0.08274041706676757 %",1.32%
same,inhibition,"PRVABC59, Concentration 99.01 uM, Number of replicates 2.0, Standard deviation 0.30038362391023454 %",6.15%
same,inhibition,"PRVABC59, Concentration 198.0 uM, Number of replicates 2.0, Standard deviation 0.5414096494264544 %",13.3%
same,inhibition,"PRVABC59, Concentration 200.0 uM, Number of replicates 1.0",96.2%
OCCOc1cc(COc2cccnc2F)nc(N2CCNCC2)n1,inhibition,"PRVABC59, Concentration 49.5 uM, Number of replicates 2.0, Standard deviation 1.0649598246775087 %",10.8%
same,inhibition,"PRVABC59, Concentration 99.01 uM, Number of replicates 2.0, Standard deviation 1.1158273619074888 %",21.6%
same,inhibition,"PRVABC59, Concentration 198.0 uM, Number of replicates 2.0, Standard deviation 0.21003831379185828 %",36.7%
NC(=O)c1cn(C[C@H]2CCCN2c2ccnc3ccccc23)nn1,inhibition,"PRVABC59, Concentration 49.5 uM, Number of replicates 2.0, Standard deviation 1.7032876695413104 %",13.6%
same,inhibition,"PRVABC59, Concentration 99.01 uM, Number of replicates 2.0, Standard deviation 1.9821170579482856 %",21.5%
same,inhibition,"PRVABC59, Concentration 198.0 uM, Number of replicates 2.0, Standard deviation 3.129764278957135 %",35.6%
O=Cc1ccc(N2CCC(C(=O)N3CCN(c4ccc([N+](=O)[O-])cc4C(F)(F)F)CC3)CC2)cc1,inhibition,[1],51.4%
CS(=O)(=O)c1ccc(N2CCN(C(=O)C3CCN(c4ccc(C=O)cc4)CC3)CC2)c([N+](=O)[O-])c1,inhibition,[1],38.3%
O=Cc1ccc(N2CCC(C(=O)N3CCC(CCN4CCCC4)CC3)CC2)cc1,inhibition,[1],40.2%
Fc1ncccc1OCc1cc(Cl)nc(N2CCNCC2)n1,inhibition,"PRVABC59, Concentration 49.5 uM, Number of replicates 2.0, Standard deviation 1.0140201320428779 %",15.1%
same,inhibition,"PRVABC59, Concentration 99.01 uM, Number of replicates 2.0, Standard deviation 1.7990689115932277 %",28.4%
same,inhibition,"PRVABC59, Concentration 198.0 uM, Number of replicates 2.0, Standard deviation 0.8686404786633404 %",49%
COc1ccc(S(=O)(=O)n2nc(OC(=O)c3cccc(-c4ccccc4Cl)c3)cc2N)cc1,inhibition,"PRVABC59, Concentration 49.5 uM, Number of replicates 2.0, Standard deviation 0.015159378472398365 %",94.1%
same,inhibition,"PRVABC59, Concentration 99.01 uM, Number of replicates 2.0, Standard deviation 0.0016885713387404585 %",94.1%
same,inhibition,"PRVABC59, Concentration 198.0 uM, Number of replicates 2.0, Standard deviation 0.07411371581986076 %",93.9%
c1ccc2oc(C3CCN(Cc4c[nH]c5ccccc45)CC3)nc2c1,inhibition,"PRVABC59, Concentration 49.5 uM, Number of replicates 2.0, Standard deviation 0.07645236015003325 %",37.2%
same,inhibition,"PRVABC59, Concentration 99.01 uM, Number of replicates 2.0, Standard deviation 0.17318915555138958 %",54.7%
same,inhibition,"PRVABC59, Concentration 198.0 uM, Number of replicates 2.0, Standard deviation 0.13417938126885842 %",70.9%
c1ccc2sc(C3CCN(Cc4c[nH]c5ccccc45)CC3)nc2c1,inhibition,"PRVABC59, Concentration 49.5 uM, Number of replicates 2.0, Standard deviation 0.0213310257935456 %",83.5%
same,inhibition,"PRVABC59, Concentration 99.01 uM, Number of replicates 2.0, Standard deviation 0.10666052376433739 %",89.1%
same,inhibition,"PRVABC59, Concentration 198.0 uM, Number of replicates 2.0, Standard deviation 0.03774199707932348 %",90.7%
Cc1nc(C2CCN(Cc3c[nH]c4ccccc34)CC2)sc1C(=O)O,inhibition,"PRVABC59, Concentration 49.5 uM, Number of replicates 2.0, Standard deviation 1.7503606417061577 %",29.1%
same,inhibition,"PRVABC59, Concentration 99.01 uM, Number of replicates 2.0, Standard deviation 0.7623791698480982 %",49%
same,inhibition,"PRVABC59, Concentration 198.0 uM, Number of replicates 2.0, Standard deviation 0.018153490590612276 %",66.9%
c1ccc(-c2csc(C3CCN(Cc4c[nH]c5ccccc45)CC3)n2)cc1,inhibition,"PRVABC59, Concentration 49.5 uM, Number of replicates 2.0, Standard deviation 0.9101885047505917 %",64.4%
same,inhibition,"PRVABC59, Concentration 99.01 uM, Number of replicates 2.0, Standard deviation 0.676804208631579 %",66.1%
same,inhibition,"PRVABC59, Concentration 198.0 uM, Number of replicates 2.0, Standard deviation 0.5886424424408551 %",66.1%
